# Screens (PubChem)
# CatG inh: cathepsin G (human) inhibition. 62,000 tested, 0.2% active. inhibition, % at 5 µM (by protocol). P08311. AID 581. purified enzyme, AMC-tetrapeptide fluorescence, pooled mixtures;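 active = inhibition above 20% in each of the two mixture wells holding the compound; inactive = inhibition of 20% or less in either well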;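 also: 0% = enzyme control without mixture and 100% = blank lacking enzyme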
# Target sequence (P08311 21-244 limits assumed): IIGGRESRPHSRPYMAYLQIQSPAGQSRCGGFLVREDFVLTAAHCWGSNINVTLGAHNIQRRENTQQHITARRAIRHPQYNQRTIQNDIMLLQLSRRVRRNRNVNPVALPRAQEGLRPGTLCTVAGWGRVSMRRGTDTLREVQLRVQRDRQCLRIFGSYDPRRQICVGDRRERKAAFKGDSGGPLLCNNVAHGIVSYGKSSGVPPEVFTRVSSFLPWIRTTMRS
# C1s block: blocks human complement C1s protease activity; P09871; purified C1s, fluorogenic AMC substrate, pooled mixtures; mean inhibition % of two 10-compound mixtures (hits give high values), % at 5 µM (by protocol); 62,000 tested, 0.16% active; AID 538;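 active = inhibition above 20% in each of the two 10-compound mixture wells holding the compound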;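 also: 0% = enzyme wells lacking compound mixture and 100% = no-enzyme blank wells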
# HePTP inh: human HePTP phosphatase inhibition; P35236; recombinant HePTP phosphatase activity, OD absorbance; inhibition, % at 20 µM; 110,000 tested, 0.64% active; AID 521; in the data active = inhibition above about 50%;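 also: plate controls were vehicle for no effect and reference inhibitor for full effect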
# Target sequence (P35236 whole entry, looked up): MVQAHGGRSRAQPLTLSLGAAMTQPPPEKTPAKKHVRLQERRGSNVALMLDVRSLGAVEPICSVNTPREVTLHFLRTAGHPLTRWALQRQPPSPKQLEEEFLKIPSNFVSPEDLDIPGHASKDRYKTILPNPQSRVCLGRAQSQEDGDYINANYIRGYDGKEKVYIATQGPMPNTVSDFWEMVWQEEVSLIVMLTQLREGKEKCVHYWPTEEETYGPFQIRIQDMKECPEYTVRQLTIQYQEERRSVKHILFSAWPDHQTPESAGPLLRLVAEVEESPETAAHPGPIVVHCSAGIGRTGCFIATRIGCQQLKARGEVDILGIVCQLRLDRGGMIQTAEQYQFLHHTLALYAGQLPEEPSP
# BAP1 inh: blocks human BAP1 ubiquitin-AMC hydrolysis; AID 436; Q92560; 72,000 tested, 0.48% active; calls only at 20 µM; recombinant BAP1, Ub-AMC hydrolysis fluorescence kinetic; hits give low values;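 active = activity remaining at or below 50% of control, provided the compound also passes the data quality filters; inactive = the rest, including low values that fail the filters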;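 also: 100% = DMSO wells rate and 0% = substrate alone blank rate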
# FXIIa mix inh: inhibitors of human coagulation factor XIIa, pooled mixtures. P00748. 62,000 tested, 0.2% active. purified FXIIa, fluorogenic substrate. AID 684. inhibition, % at 5 µM;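 also: 0% = enzyme without compound and 100% = no enzyme blank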
# FXIa mix inh: inhibitors of human coagulation factor XIa, pooled mixtures; P03951; purified FXIa, fluorogenic substrate; inhibition, % at 5 µM; 62,000 tested, 0.19% active; AID 680;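 also: each value is inhibition by a whole ten-compound pool holding the compound; 0% = enzyme with no mixture and 100% = wells lacking enzyme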
# * = called active by the depositor; i = inactive; nt = not tested or not shown; + = active, no number. Compounds with a hit are over-represented: about 1.1% of the library has one in this group of screens. Rule as the data show it, unless noted: active = inhibition above about 20% (passing the limit was not always enough); inactive = the rest.
SMILES,CatG inh,C1s block,HePTP inh,BAP1 inh,FXIIa mix inh,FXIa mix inh
Cc1cc(C)c2nc3s/c(=C\c4cc5c(cc4[N+](=O)[O-])OCO5)c(=O)n3c2c1,nt,nt,7.9,nt,nt,nt
Nc1cc(N)nc(SCCOc2ccccc2F)n1,14.2,30.2,3.2,i,2.0,77.3*
O=C(Oc1ccc(Cl)cc1N1C(=O)CCC1=O)c1ccco1,20.1,26.3*,10.6,i,3.4,14.0
O=C(NC(=S)Nc1ccc2oc(-c3ccccc3)nc2c1)c1ccccc1,nt,nt,102.9*,nt,nt,nt
O=C(CCCN1C(=O)CCC1=O)Nc1ccc2c(c1)OCO2,8.2,-3.2,5.9,i,0.4,4.8
Cc1ccc(NC(=O)c2ccc(S(=O)(=O)NCC3CCCO3)cc2)cc1 (stereo not drawn),-8.5,-25.8,-1.9,i,22.0*,-1.5
O=C1NC(=S)N/C1=C/c1ccc(-c2cc([N+](=O)[O-])ccc2Cl)o1,nt,nt,80.2*,nt,nt,nt
CN(C)/C=C/C=C/C(=O)c1ccc(/C=C/C=C/N(C)C)o1,nt,nt,103.2*,nt,nt,nt
Cc1ccc(Cl)c(OCCCCNC(C)(C)C)c1,nt,nt,9.3,nt,nt,nt
CCOc1ccc(C(=O)Nc2cccc(S(N)(=O)=O)c2)cc1Br,nt,nt,102.7*,nt,nt,nt
CCOC(=O)c1sc(NC(=O)COc2ccc(Cl)cc2C)c(C(=O)OCC)c1C,nt,nt,-4.1,nt,nt,nt
Cc1ccc(/C=C2\C(=O)NC(=S)N(c3ccc(Br)cc3)C2=O)o1,nt,nt,33.4,nt,nt,nt
Cc1onc(-c2ccccc2)c1C(=O)Nc1ccc([N+](=O)[O-])cc1Br,nt,nt,103.9*,nt,nt,nt
CCOc1cc(/C=N/Nc2nc(N3CCOCC3)nc(N3CCOCC3)n2)ccc1OC(=O)c1ccco1,nt,nt,-6.8,nt,nt,nt
CS(=O)(=O)N(CC(=O)Nc1ccc2c(c1)OCCO2)Cc1ccccc1,7.1,2.3,-16.0,i,3.6,4.7
COc1ccc(CCNC(=O)COc2ccc(C)cc2C)cc1,nt,nt,1.4,nt,nt,nt
CCOC(=O)C1=C(C)NC(=O)NC1c1ccoc1 (stereo not drawn),9.2,6.3,-0.4,i,4.2,5.0
O=C(NN=C1CCN(Cc2ccccc2)CC1)c1sc2ccccc2c1Cl,nt,nt,-6.0,nt,nt,nt
c1cnc(Nc2nc(-c3cccs3)cs2)nc1,nt,nt,102.0*,nt,nt,nt
Cc1ccc2cc(C(c3nnnn3C3CCCC3)N(Cc3ccccc3)Cc3ccco3)c(=O)[nH]c2c1 (stereo not drawn),43.4,4.9,1.0,i,2.5,17.1
Cc1ccccc1/C=N/N1CCN(Cc2ccc(Cl)cc2)CC1,nt,nt,105.1*,nt,nt,nt
CCN1C(=O)/C(=C\c2ccc(-c3ccc(C(=O)OC)cc3)o2)SC1=S,nt,nt,1.1,nt,nt,nt
CCOC(=O)c1ccc(-c2ccc(/C=C3/SC(=S)N(CC(=O)O)C3=O)o2)cc1,nt,nt,54.5*,nt,nt,nt
Cn1c(=O)c2cc(S(=O)(=O)Nc3ccc4c(c3)OCO4)ccc2n(C)c1=O,1.2,4.9,0.4,i,-9.9,1.0
O=C(c1cccc([N+](=O)[O-])c1)c1ccc2c(c1)C(=O)NC2=O,nt,nt,104.2*,nt,nt,nt
SMILES,CatG inh,C1s block,HePTP inh,BAP1 inh,FXIIa mix inh,FXIa mix inh
CCOC(=O)C1=C(C)NC(=O)NC1c1ccsc1 (stereo not drawn),nt,nt,103.9*,nt,nt,nt
Cc1nn(-c2ccccc2)c2sc(C(=O)OCn3nnc4ccccc4c3=O)cc12,nt,nt,nt,+,nt,nt
Cc1cc(N2C(=O)NC(=O)/C(=C\c3ccco3)C2=O)ccc1Br,nt,nt,80.5*,nt,nt,nt
O=C1NN(c2ccccc2)C(=O)/C1=C/c1ccc(Br)o1,nt,nt,102.4*,nt,nt,nt
CN1CCCC1=NC(=S)CN1CCCC1=S,nt,nt,96.9*,nt,nt,nt
O=C(O)c1cc(-c2ccc(/C=C3/Sc4ccccc4C3=O)o2)ccc1O,nt,nt,102.1*,nt,nt,nt
O=C1CC(Nc2ccc(N3CCOCC3)cc2)C(=O)N1c1cccc(Cl)c1 (stereo not drawn),nt,nt,0.7,nt,nt,nt
O=C(c1cccc([N+](=O)[O-])c1)c1ccc2c(c1)C(=O)N(c1ccccc1C(=O)O)C2=O,nt,nt,-2.8,nt,nt,nt
NC(N)=N/N=C/c1ccccc1OCc1ccc(Cl)cc1,nt,nt,-3.3,nt,nt,nt
Cc1c(C(=O)NC2CCCCCC2)cccc1[N+](=O)[O-],nt,nt,-2.0,nt,nt,nt
COc1ccc(/C=C2\SC(=S)N(CCCC(=O)Nc3c(C)n(C)n(-c4ccccc4)c3=O)C2=O)cc1,nt,nt,-12.7,nt,nt,nt
CCOc1ccc(C(=O)Nc2ccc(-c3nc4ccccc4o3)c(O)c2)cc1[N+](=O)[O-],nt,nt,103.6*,nt,nt,nt
CCc1ccc(N2C(=O)/C(=C/c3ccc(I)o3)C(=O)NC2=S)cc1,nt,nt,104.8*,nt,nt,nt
Cc1nc(-c2cccc(S(=O)(=O)N3CCOCC3)c2)cs1,9.5,7.2,-14.9,i,10.3,4.7
O=C1C(Cl)=CC(=NSc2nc3ccccc3s2)C=C1Cl,nt,nt,68.4*,nt,nt,nt
O=C(O)c1ccccc1N=Nc1cc(-c2ccccc2)oc1O,nt,nt,100.8*,nt,nt,nt
Cc1cc(C)c2nc3s/c(=C\c4ccc(-c5ccc(Cl)c(C(=O)O)c5)o4)c(=O)n3c2c1,nt,nt,89.7*,nt,nt,nt
CCOC(=O)N1CC=C2C(C#N)=C(N)C(C#N)(C#N)[C@H](c3ccccc3OCC)[C@H]2C1,10.2,64.0*,3.7,i,3.7,5.8
Oc1cc(O)cc(/C=C/c2ccc(O)c(O)c2)c1,nt,nt,nt,+,nt,nt
COc1ccc(/C=C2/SC(NC(C)=O)=NC2=O)c(OC)c1,nt,nt,-7.7,nt,nt,nt
O=C1NC(=S)N(c2ccccc2F)C(=O)/C1=C/c1ccc(OCc2cccc(C(=O)O)c2)cc1,nt,nt,101.8*,nt,nt,nt
O=C1C=CC(=NOS(=O)(=O)c2ccccc2)C=C1,nt,nt,11.3,nt,nt,nt
Cc1cc(C)c2nc3s/c(=C\c4ccc(-c5cc(C)c(C)cc5[N+](=O)[O-])o4)c(=O)n3c2c1,nt,nt,-2.2,nt,nt,nt
O=c1c(O)c(-c2ccc(O)cc2O)oc2cc(O)cc(O)c12,1.2,-1.1,15.2,nt,2.3,8.5
Cc1cc(C)n(-c2ccc(C(=O)OCn3nnc4ccccc4c3=O)cc2)n1,-9.8,-13.8,-10.9,i,11.5,5.7
SMILES,CatG inh,C1s block,HePTP inh,BAP1 inh,FXIIa mix inh,FXIa mix inh
CCOc1ccc(N2C(=O)/C(=C/c3ccc(I)o3)C(=O)NC2=S)cc1,nt,nt,102.7*,nt,nt,nt
COc1ccc(CNC(=O)c2cc(-c3ccccc3OC)on2)cc1,9.5,15.6,-3.1,i,8.6,4.7
O=C1NC(=O)N(c2ccc(Br)cc2)C(=O)/C1=C/c1ccco1,nt,nt,104.3*,nt,nt,nt
O=C(c1ccc(F)cc1)N(c1ccc(Cl)cc1)C1C=CS(=O)(=O)C1 (stereo not drawn),nt,nt,-12.0,nt,nt,nt
CCOc1ccc(-c2cc(C)n3nc(C(N)=O)cc3n2)cc1,nt,nt,18.1,nt,nt,nt
O=C(NCc1ccc2c(c1)OCO2)c1cccc(N2CCCC2=O)c1,11.2,14.6,3.8,i,27.4*,4.5
O=C(CCOc1ccccc1)Nc1cccc([N+](=O)[O-])c1,nt,nt,91.8*,nt,nt,nt
CCOC(=O)C1CCN(C(=O)Cc2ccc(Cl)cc2)CC1,nt,nt,2.7,nt,nt,nt
O=C1/C(=C/c2ccc(-c3ccc([N+](=O)[O-])cc3)o2)SC(=S)N1Cc1ccco1,nt,nt,63.6*,nt,nt,nt
COCCCNS(=O)(=O)c1ccccc1,7.6,10.5,2.9,i,4.0,2.8
CN(C)S(=O)(=O)Nc1ccc2c(c1)OCO2,-0.3,-5.0,10.1,i,1.0,24.2*
Cc1ccc([N+](=O)[O-])cc1-c1ccc(/C=C2/C(=O)NC(=O)N(c3ccccc3)C2=O)o1,nt,nt,8.5,nt,nt,nt
